Most compounds without a hit are left out; they make up all but 4.7% or so of the library.
TRHR PAM = allosterically enhances the human TRH receptor; P34981; TRHR cells, fluo-8 calcium fluorescence, EC20 TRH enhancement; enhancement, % at 2 µM; hit rate 0.66% among 360,000; in the data active = enhancement above about 30%
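Enhancer read-out: after compound pinning and an initial kinetic agonist-mode read, an EC20 of TRH (10 nM final) was injected and fluo-8 calcium signal (Ex 480/Em 530) followed at 1 s/cycle for 100 cycles in TRHR-expressing cells.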
D1 potentiator = human D1 dopamine receptor positive modulation; P21728; HEK293 TREx D1 cells, calcium flux, dopamine EC20 potentiation; AID 504651; hit rate 0.036% among 360,000; potentiation, % at 10 µM; in the data active = potentiation above about 30%
Target sequence (P21728 whole entry, looked up): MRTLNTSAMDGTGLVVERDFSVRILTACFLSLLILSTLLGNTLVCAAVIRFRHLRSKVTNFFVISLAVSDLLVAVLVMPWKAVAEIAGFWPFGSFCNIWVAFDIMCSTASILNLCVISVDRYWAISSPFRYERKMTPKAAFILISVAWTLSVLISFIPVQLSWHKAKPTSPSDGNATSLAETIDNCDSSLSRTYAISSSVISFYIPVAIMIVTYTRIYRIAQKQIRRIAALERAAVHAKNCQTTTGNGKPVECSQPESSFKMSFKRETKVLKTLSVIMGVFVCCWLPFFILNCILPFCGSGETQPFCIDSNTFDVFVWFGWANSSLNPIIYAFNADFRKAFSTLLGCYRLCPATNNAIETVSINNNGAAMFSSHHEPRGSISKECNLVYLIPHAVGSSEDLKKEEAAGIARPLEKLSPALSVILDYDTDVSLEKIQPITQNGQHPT
D1 antag = antagonists of human D1 dopamine receptor; HEK293 TREx D1 cells, calcium flux, dopamine EC80; hits give low values; activity change, negative = inhibition, % at 10 µM; hit rate 3.2% among 360,000; AID 504652; in the data active = activity change below about -30%
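Calcium flux readout: force-coupled, inducible Hek293 Trex D1 line, cells induced overnight at 30 C with tetracycline, dye-loaded 30–90 min at RT. Antagonism scored against EC80 dopamine challenge given 180 s after compound.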
TRHR ag = agonists of human TRH receptor. P34981. TRHR cells, calcium flux fluo-8, FDSS agonist mode. activation, % at 2 µM. hit rate 0.18% among 360,000. AID 493084
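Steps: seed TRHR cells overnight; add fluo-8 no-wash Ca dye, RT 30 min–1.5 h; record 10 s baseline; pin-transfer compounds; monitor fluorescence 1 cycle/s for the agonist window. Calcium increases flag candidate agonists.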
D1 agonist = human D1 receptor agonism. hit rate 1% among 360,000. AID 504660. activation, % at 2 µM. HEK293 T-REx D1 cells, calcium flux, agonist mode. P21728
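Agonism was scored from calcium flux recorded over 180 s (1 read/s) after pintool compound addition, following a 10-cycle baseline. Cells were inducible force-coupled HEK293 TREx D1, plated overnight at 30 C and loaded with no-wash calcium dye.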
Hits are given with their value; – = inactive; · = not tested or not shown; ! = not confirmed by another sample. Cut-off read from the data, not from the text of the source, unless noted: active = activation above about 30%; inactive = the rest.

SMILES	TRHR PAM	D1 potentiator	D1 antag	TRHR ag	D1 agonist
Cc1nc2ccc([N+](=O)[O-])cc2c(=O)n1Cc1ccc(F)cc1	–	–	-32	–	–
CCc1cc(C(=O)N2CCCC(N3CCN(c4cccc(C(F)(F)F)c4)CC3)C2)n(C)n1 (configuration not stated)	–	–	–	–	–
C=CCc1cc(F)c(S(=O)(=O)N2CCN(S(=O)(=O)c3ccc4c(c3)OCCO4)CC2)cc1F	–	–	–	–	–
Cc1cc(OCc2cc(C(=O)NCc3csc(C(C)C)n3)no2)cc(C)c1Cl	–	–	-41	–	71
O=C(CN1CCC(n2nnc3cc(F)ccc32)CC1)NC1CCCCC1	–	–	–	–	–
O=C(CSc1nc2cc(C(=O)NC3CCCC3)ccc2c(=O)n1CC1CCCO1)c1cccc(Cl)c1 (configuration not stated)	–	–	-36.9	–	–
COc1ccccc1N1CCN(CCCNC(=O)c2nnc(Cc3c(F)cccc3Cl)o2)CC1	–	–	-36	–	–
O=S(=O)(Nc1ccc(-c2ccc(N3CCCC3)nn2)cc1)c1ccc(OC(F)(F)F)cc1	–	–	–	–	–
CC(=Nc1cccc(C)c1)c1sc2ccccc2c1O	–	–	–	–	–
Cc1ccc(CNC(=O)c2nc(SCc3ccc(F)cc3)ncc2Cl)cc1	42	–	–	–	–
CC(=O)c1c(C)[nH]c(C(=O)COC(=O)c2nccnc2N)c1C	–	·	–	–	–
Cc1ccccc1NC(=S)NC1CC2CCC(C1)N2Cc1ccco1 (configuration not stated)	–	–	–	–	–
Cc1ccc(-c2nc(CCNC(=O)C(=O)Nc3c(C)cccc3C)cs2)cc1	–	–	–	–	–
COc1ccc(NC(=O)CCC(=O)OCc2ccc([N+](=O)[O-])cc2)cc1	–	–	-31.4	–	–
CC1CCCN(CCCOc2ccc(Cl)cc2Br)C1 (configuration not stated)	–	–	-51.7	–	–
O=C(Cn1c(=O)n(-c2cccc(Cl)c2)c(=O)c2sc3ccccc3c21)N1CCCC1	–	–	–	–	–
CCCNC(=O)OC[C@H]1O[C@H](CCO/N=C/C[C@@H]2C=C[C@H](OC(C)=O)[C@@H](COC(C)=O)O2)C=C[C@@H]1Oc1ccc(OC)cc1	–	–	-30.3	–	–
Cc1c(C(=O)N(C)C)sc2c1c(=O)n(-c1ccc(Cl)c(Cl)c1)c(=O)n2Cc1ccc(F)cc1	–	–	–	–	–
Cc1ccc(C2C(C(=O)c3ccco3)=C(O)C(=O)N2c2nnc(C)s2)cc1 (configuration not stated)	–	–	–	–	–
Cc1ccc(NC(=O)CCCc2ccccc2)c([N+](=O)[O-])c1	–	–	-47.8	–	–
Cc1ccc(CNS(=O)(=O)c2cc(Br)cc3c2N(C(=O)C2CC2)CC3)cc1	–	–	–	–	–
Cn1c(N)c(C(=O)COC(=O)c2ccc(OC(F)F)cc2)c(=O)n(C)c1=O	–	–	–	–	–
COC(=O)c1sc2cccc(F)c2c1S(=O)(=O)Nc1cc(OC)cc(OC)c1	–	–	–	–	–
CCN(CC)S(=O)(=O)c1ccc(N=Nc2c(N)[nH]c(=O)[nH]c2=O)cc1	–	–	-41	–	–
Cc1ccccc1NC(=O)Nc1nnc(Cc2ccc([N+](=O)[O-])cc2)s1	39.8	–	–	–	–
Cc1oc(-c2cccc(Cl)c2)nc1Cn1c(SCc2ccccc2F)nc2ccncc21	–	–	–	–	–
COc1ccccc1CNC(=O)CN(c1cccc([N+](=O)[O-])c1)S(C)(=O)=O	–	–	-35	–	–
O=[N+]([O-])c1cccc(NC(=S)NCCc2ccccc2)c1	–	–	–	–	43.3
O=C(NCc1cccnc1)c1ccc(Br)o1	–	–	-32	–	–
COc1ccc(S(=O)(=O)N2CCN(C3CCCCCCC3)CC2)cc1	–	–	-68!	–	–
